Compound activity: PubChem BioAssay, The Scripps Research Institute Molecular Screening Center
Compounds with a hit are over-represented: about 3.4% of the library has one in this group of screens.
GPR151 activ = activators of human GPR151, primary screen, cell-based, PathHunter beta-arrestin, luminescence; PathHunter beta-arrestin GPR151 cells; activation, % at 11.2 µM; 650,000 tested, 1% active; AID 1508602, 2020; in the data active means activation above about 4.9%
FBW7 activator = FBW7 E3 ligase activators, primary screen, biochemical, AlphaScreen, human; F-box/WD repeat-containing protein 7 (Homo sapiens), Q969H0; AlphaScreen FBW7–phospho-cyclin E peptide binding, activator screen; normalized activity (activation), % at 26.1 µM; 650,000 tested, 0.13% active; in the data active means normalized activity above about 1.9%;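 further: purified mutant Fbw7 with reduced substrate affinity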
TEAD-YAP block = TEAD-YAP interaction inhibition, primary screen, TEAD-YAP interaction inhibitor project, luminescence, HEK-TIYL cells; TEAD-Gal4/YAP UAS-luciferase luminescence; inhibition, % at 9.12 µM; 640,000 tested, 1.4% active; AID 1259422, 2018; in the data active means inhibition above about 32%
MITF primary = MITF inhibitors, primary screen, biochemical, AlphaScreen, human. Microphthalmia-associated transcription factor (Homo sapiens), O75030. 650,000 tested, 0.91% active. AID 1259374, 2018. inhibition, % at 2.6 µM. AlphaScreen MITF homodimerization, bead proximity signal; in the data active means inhibition above about 50%
Target sequence (O75030 whole entry, looked up): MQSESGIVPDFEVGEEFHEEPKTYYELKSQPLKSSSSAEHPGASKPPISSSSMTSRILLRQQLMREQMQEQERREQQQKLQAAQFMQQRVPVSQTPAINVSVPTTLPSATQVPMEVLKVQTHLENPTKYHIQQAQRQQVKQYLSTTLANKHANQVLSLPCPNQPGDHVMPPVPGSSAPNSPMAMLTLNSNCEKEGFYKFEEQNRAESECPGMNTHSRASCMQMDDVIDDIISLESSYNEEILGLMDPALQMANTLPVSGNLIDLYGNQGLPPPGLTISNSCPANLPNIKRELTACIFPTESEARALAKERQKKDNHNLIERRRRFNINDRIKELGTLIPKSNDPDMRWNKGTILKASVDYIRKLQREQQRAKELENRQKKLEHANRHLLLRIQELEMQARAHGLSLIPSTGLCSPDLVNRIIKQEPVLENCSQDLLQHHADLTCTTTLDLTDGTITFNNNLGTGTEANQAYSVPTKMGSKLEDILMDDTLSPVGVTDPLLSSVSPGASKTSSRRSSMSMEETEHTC
Each line names hits and unclear results; the compound was inactive in the other large screens.

CO[C@H](C(=O)[C@@H](O)[C@@H](C)O)[C@@H]1Cc2cc3cc(O[C@H]4C[C@@H](O[C@H]5C[C@@H](O)[C@H](O)[C@@H](C)O5)[C@H](O)[C@@H](C)O4)c(C)c(O)c3c(O)c2C(=O)[C@H]1O[C@H]1C[C@@H](O[C@H]2C[C@@H](O[C@H]3C[C@](C)(O)[C@H](O)[C@@H](C)O3)[C@@H](O)[C@@H](C)O2)[C@H](O)[C@@H](C)O1	TEAD-YAP block 92.2
Clc1ccc(Nc2nc3nonc3nc2Nc2ccc(Cl)cc2)cc1	TEAD-YAP block 92
O=C(c1cnn2c1NC(c1ccco1)CC2C(F)(F)F)N1CCN(Cc2ccccc2)CC1 (stereo not drawn)	TEAD-YAP block 44.8
Cc1cccc(C(=O)NC(=S)Nc2cccc(C(=O)O)c2)c1	none
Cc1ccc(OCC(=O)c2cc(C)n(-c3ccccc3)c2C)c([N+](=O)[O-])n1	TEAD-YAP block 49.7
CCOC(=O)c1c(C)[nH]c(C(=O)CSc2nc3sc4c(c3c(=O)n2-c2ccccc2)CCC4)c1C	none
COc1cccc(-c2cnc(N)c(N3CCC(C(=O)O)CC3)n2)c1	none
CC(C)n1cnc2c(NCc3nc4ccccc4[nH]3)nc(N3CCC(N4CCOCC4)CC3)nc21	TEAD-YAP block 63
Nc1ccc2nc(SCC(=O)N3CCN(c4ccc(Cl)cc4)CC3)sc2c1	TEAD-YAP block 51
Cc1c(/C=C(\C#N)c2ccccn2)cc(C#N)n1C	none
Cc1ccccc1-n1ncc(C(C)NC(=O)CC2CC2)c1C (stereo not drawn)	none
O=C(Nc1ccc(-c2nc3ccccc3s2)cc1)C1CC1	TEAD-YAP block 79
CC(C)(C)c1ncn(-c2ccc(Nc3nccc(-c4cccc(F)n4)n3)cc2)n1	none
Cc1ccc(C(=O)c2oc3ccc4c(C)cc(=O)oc4c3c2-c2ccccc2)cc1	TEAD-YAP block 62
C=CCn1c(=O)c2c3c(sc2n2c(Nc4ccc(C(=O)OCC)cc4)nnc12)CCC3	none
CCOC(=O)CCN(Cc1ccccc1F)S(=O)(=O)c1ccc(Br)cc1	none
O=C(C1CC1)N1CCc2ccc(NS(=O)(=O)c3ccc4c(c3)OCCO4)cc21	TEAD-YAP block 48
Cc1ccc(-c2cc3c(=O)n(Cc4nc(-c5ccc(C)cc5)oc4C)ccn3n2)cc1	none
O=c1c2ccccc2c(-c2ccc(Br)cc2)nn1-c1ccccc1	none
COc1cccc(/C=N/NC(=O)c2cccc(Cn3nc(C)cc3C)c2)c1O	MITF primary 56.7
Cc1cc2n[nH]c(=S)n2c2ccccc12	none
N#CC1=C(SCC(=O)Nc2ccc(Cl)c(Cl)c2)NC(=O)CC1c1ccccc1 (stereo not drawn)	TEAD-YAP block 66
COc1cccc(/C=N\Nc2ncccc2[N+](=O)[O-])c1O	TEAD-YAP block 64
CC(C)c1ccc2oc(-c3ccc(NC(=O)COc4ccc5ccccc5c4)cc3)nc2c1	TEAD-YAP block 42
CC(Oc1ccccc1)C(=O)Nc1ncc(Cc2ccccc2)s1 (stereo not drawn)	TEAD-YAP block 42
Cc1[nH]c2ccc(-c3nnc(SCC(=O)Nc4cccc([N+](=O)[O-])c4)n3Cc3ccccc3)cc2c1C	none
CCN(CC)C(=O)c1sc2nc3cc(OC)c(OC)cc3cc2c1N	none
CCC(=O)N(/C=C1\Sc2ccccc2C1=O)c1ccc(C)cc1	TEAD-YAP block 52.7
CCOc1ccc(NC(=O)Cn2cc(C(=O)c3ccccc3)c(=O)c3cc(Cl)ccc32)cc1	FBW7 activator 2.7
O=C1NC(=O)C(Cc2ccccc2)(C2CCN(Cc3ccsc3)CC2)N1 (stereo not drawn)	none
CN(C)C(=O)C(=O)Nc1ccc(Cl)c(C(=O)N2CCC(Oc3ccc(Cl)cn3)CC2)c1	TEAD-YAP block 48
COc1ccc(NC(=O)CN2C(=O)CC(c3ccco3)Sc3ccccc32)cc1OC (stereo not drawn)	none
O=S(=O)(NCc1ccccn1)c1ccc(Cc2ccc(S(=O)(=O)NCc3ccccn3)cc2)cc1	TEAD-YAP block 58.9
CC(=O)Nc1ccc(-n2c(C)cc(C=C3C(=O)N(C)C(=O)N(C)C3=O)c2C)cc1	none
NNC(=O)Nc1cccc2nsnc12	TEAD-YAP block 66
CCN(CC)Cc1c(O)ccc2c([N+](=O)[O-])c(C)n(-c3ccc(OC)cc3)c12	TEAD-YAP block 37
COc1cc(/C=C/c2nc3ccc([N+](=O)[O-])cc3s2)cc(OC)c1O	none
O=C(O)c1cccc(Nc2nc(-c3ccc(O)c(O)c3)cs2)c1	MITF primary 80
Cc1cccc(NC(=O)CSc2nsc(SCC(=O)Nc3cccc(C)c3)n2)c1	none
O=C(Cc1ccc(Cl)cc1)NNS(=O)(=O)c1ccccc1[N+](=O)[O-]	none
COc1ccc(C(=O)c2ccc(Cl)c([N+](=O)[O-])c2)cc1	TEAD-YAP block 62.1
O=Cc1c(NC(=O)Cc2ccccc2)sc2c1CCCC2	FBW7 activator 2.0
CN1CCN(C(=O)c2ccc(-c3nc(N)c4ncn(-c5ccccc5)c4n3)cc2)CC1	none
CCOC(=O)N1CCc2c(sc(NC(=O)CCc3ccccc3)c2C#N)C1	TEAD-YAP block 54
c1ccc2[nH]c(CNc3ncnc4nc(N5CCN(Cc6ccc7c(c6)OCO7)CC5)[nH]c34)nc2c1	TEAD-YAP block 54
C[Si](C)(C)c1nnn(-c2ccc(Nc3nccc(-c4cccc(NS(C)(=O)=O)c4)n3)cc2)c1N1CCOCC1	TEAD-YAP block 33
COc1ccc(-c2csc(N)n2)c(F)c1	none
Clc1ccc(SCCN2CCNCC2)cc1	none
Cc1cc(-c2cnc(C)nc2C2CCCN(Cc3ccncc3)C2)on1 (stereo not drawn)	none
CCN(c1cccc(C)c1)c1ncnc2c1cnn2-c1ccc(C)cc1C	none
C(=C\c1ccccc1)/CN1CCN(c2nnnn2-c2ccccc2)CC1	none
COc1cc(CN2CCOCC2)cc(OC)c1	none
CCOc1ccc(CN2CCN(C(=O)c3ccccc3F)CC2)cc1	TEAD-YAP block 40.1
Nc1ccc(-c2ccc(-c3ccc(N)cc3)cc2)cc1	FBW7 activator 43, TEAD-YAP block 74
CC1Cc2ccccc2N1c1ncnc(N)c1[N+](=O)[O-] (stereo not drawn)	TEAD-YAP block 81
Cc1cccc(Nc2nc(N3CCOCC3)c3ccccc3n2)c1	TEAD-YAP block 37.8
COc1cc(Cl)cc(/C=N\NC(=O)c2ccc3c(c2)OCO3)c1O	TEAD-YAP block 73.9
Cc1ccc2c(c1)C(=Nc1ccc(I)cc1)C(=O)N2	FBW7 activator 2.1
Cc1nc2ccccn2c1C(=O)N/N=C/c1ccc(O)c(O)c1O	MITF primary 75.9
Cc1ccc(OCCn2cnc3ccccc32)c(C(C)C)c1	none
COc1cccc(/C=N/Nc2cc(-n3cc(C)cn3)ncn2)c1O	TEAD-YAP block 88, MITF primary 73
CC(C)n1cnc2c(NCc3nc4ccccc4[nH]3)nc(Nc3ccc(N4CCOCC4)cc3)nc21	TEAD-YAP block 57
NC(=O)c1ccc(-c2nc(Nc3ccccc3)c3ncn(-c4ccsc4)c3n2)cc1	TEAD-YAP block 50
Fc1cc(-c2nc(Nc3cccc(Cn4cccn4)c3)ncc2F)cc(N2CCOCC2)c1	none
COc1ccc(OC)c(CNc2ncc(-c3cccc(Cl)c3)n2C)c1	TEAD-YAP block 45.3
COc1cc(Nc2ncnc3nc(-c4ccc(N5CCOCC5)nc4)[nH]c23)cc(OC)c1OC	none
Cc1cc2c(c(=O)[nH]1)C(=O)O/C2=C/c1ccc(F)cc1	none
Cc1ccc2cc3c(nc2c1C)OC(C)C(=O)N(Cc1cccnc1)C3 (stereo not drawn)	TEAD-YAP block 34
COc1ccc(-c2cnc(SCC(=O)Nc3cccc(F)c3)n2C)cc1	TEAD-YAP block 33.5
COc1ccc(CNC(=O)C(=O)N/N=C/c2cccc(OC)c2O)cc1	MITF primary 53.4
CCOC(=O)c1c(NC(=O)CSc2ccccc2)sc(CC)c1-c1ccccc1	MITF primary 70
